Measurements: PubChem BioAssay AID463190 (Sanford-Burnham Center for Chemical Genomics, 2010)
The whole screen tested about 330,000 compounds, of which about 7,300 (2.2%) were called active.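 Rule for the calls: active = inhibition of at least 40%; inactive = the rest.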 What follows is part of a selection rich in actives, with near analogues and random picks from the rest.

Experiment: growth inhibition of tim10-1 ts yeast – luminescence, uHTS, primary screen (AID 463190);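 note: mutant grown at 25 °C; 0% = DMSO wells with yeast and 100% = wells holding no yeast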
Settings: S. cerevisiae tim10-1 ts strain growth, BacTiter-Glo, 24 h; at 20 µM; hits give high values

inhibition, active:
Cc1nonc1C(=O)N/N=C/c1ccc(O)cc1 51.4%
CC(=O)Oc1ccc2c(c1)C(=O)c1ccccc1C2=O 52.2%
O=c1oc(-c2ccco2)nc2sc3c(c12)CCCCC3 41.5%
CC(C)CC(=O)NC(=S)Nc1ccc(F)cc1F 49.5%
Fc1ccc(/C=N/Nc2nc(-c3cccnc3)nc3ccccc23)cc1 43.3%

inhibition, inactive:
CCCCCCCC(=O)NC(Nc1ccccc1OC)C(Cl)(Cl)Cl (stereo unspecified) -1.41%
COc1cccc(-c2nn(C)c3sc(C(=O)N4CCN(c5ccccc5)CC4)cc23)c1 24.7%
Cc1ccccc1C(=O)NNC(=O)CN1C(=O)c2ccccc2C1=O 23.4%
O=C1c2cccc(OCC(=O)N3N=C(c4cccs4)CC3c3ccc(F)cc3)c2CCN1Cc1ccccc1 (stereo unspecified) 19.6%
O=C(CSc1nc(Nc2ccccc2)nc(N2CCOCC2)n1)Nc1cc(Cl)ccc1O -0.275%
O=C(NCCCn1ccnc1)/C(=C\c1ccccc1F)NC(=O)c1ccccc1 -16.4%
O=C(O)C(c1ccccc1)C1(O)CCCCC1 (stereo unspecified) 2.11%
Cn1c(SCc2nc3ccccc3s2)nnc1-c1ccc2c(c1)OCO2 -2.97%
Cc1ccc(C(=O)N/C(=C/c2cccs2)C(=O)N2CCCCC2)cc1 19.1%
Cn1cccc1C(C#N)c1ccccc1C#N (stereo unspecified) 10.1%
COc1ccc(CNC(=O)CCn2cccc2)cc1 9.29%
CCOc1cc(C(=O)Nc2ncccn2)cc(OCC)c1OCC 8.23%
Cc1ccc(C)c(N2CCN(S(=O)(=O)c3c(C)[nH]c(C)c3C(=O)N3CCCC3)CC2)c1 -8.05%
CCC(C)(C)n1nnnc1C(c1cccs1)N1CCN(c2nc3ccccc3s2)CC1 (stereo unspecified) 36.1%
N/C(=N\OC(=O)CCn1cccc(C(F)(F)F)c1=O)c1ccc(OC(F)(F)F)cc1 -0.346%
CC(=O)Oc1ccc2c(=O)oc(-c3ccc([N+](=O)[O-])cc3)nc2c1 22.6%
Cc1c(C)n(Cc2ccc(Cl)cc2)c2ccc(C(=O)NCCCN3CCOCC3)cc12 5.97%
CCc1cccc(C)c1NC(=O)COC(=O)CC1CCCC1 2.51%
O=C(Nc1nnc(-c2ccc(Cl)cc2)o1)c1ccccc1Br 6.25%
COc1cc(C(=O)OCc2cc(=O)n3ccsc3n2)ccc1OC(C)C -4.26%
O=C(Nc1ccc(-n2cccn2)cc1)C1CCN(Cc2ccsc2)CC1 -13.1%
